The supplement of paper PMC9897528
Values without a mark were called inactive.

These compounds were tested on Scedosporium aurantiacum CBS 136046 (assay: growth inhibition relative to DMSO control (OD600); higher = more antifungal activity, active = 80 or more; extreme values may be limits of the assay). Conditions: 5 µM; 72 h; 37 °C.
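Also: conidia screened in RPMI 1640 medium under 5% CO2, growth read by spectrophotometer, medium with 0.5% DMSO serving as the untreated reference.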

Row | Structure (SMILES) | growth inhibition
1 | COc1ccc(NC(=O)c2cc3ccccn3n2)cc1 | 36.8%
2 | CC(C)(C)c1ccc(C(=O)NC(=O)N2CCCc3ccccc32)cc1 | 0.0285%
3 | CCc1cc(Nc2cc(=O)n(CCN3CCN(C(=O)c4ccccc4)CC3)c(=O)[nH]2)ccc1C | 0%
4 | CCCCCc1ccc(C(=O)NCCn2cc(CCCCCc3c[nH]c(N)n3)nn2)cc1 | 46%
5 | CC[C@H](CO)Nc1nc(NCc2ccccc2)c2ncn(C(C)C)c2n1 | 10%
6 | CCCCc1ccc(-c2cc(C(=O)O)cc(-c3ccc(Cl)cc3)n2)cc1 | 37.3%
7 | Cn1c2ccccc2c(=O)c2c(O)cccc21 | 6.84%
8 | CCCCCCCCCN1C[C@@H](O)[C@H](O)[C@@H](O)[C@@H]1CO | 13.7%
9 | CCc1cc(CCCOc2c(C)cc(-c3noc(C(F)(F)F)n3)cc2C)on1 | 7.39%
10 | Nc1nc(N)c2c(Sc3ccccc3)cccc2n1 | 18%
11 | COc1ccc(CNC(=O)C2CCN([C@H](C)c3cccc4ccccc34)CC2)cc1 | 9.67%
12 | CC(C)(C)c1ccc(OCCn2nc(C(=O)O)c3ccccc3c2=O)cc1 | 16.2%
13 | CCNC(=O)Nc1cc2c(-c3ccnc(C)c3)ccc(CNC(=O)OC)c2cn1 | 13.3%
14 | CCc1nc(N)nc(N)c1C#CC(C)c1cc(OC)cc(-c2ccncc2)c1 (stereo not drawn) | 48.8%
15 | Cc1ccn2c(C(=O)NCc3ccccc3)c(C)nc2c1 | 34%
16 | Cc1onc(-c2ccccc2Cl)c1C(=O)N[C@@H]1C(=O)N2[C@@H]1SC(C)(C)[C@@H]2C(=O)O | 0.0225%
17 | O=C(Nc1ccc(Cl)c(C(F)(F)F)c1)C(CCCl)C(=O)Nc1ccc(Cl)c(C(F)(F)F)c1 | 0%
18 | Cc1cc(C2CCCCC2)n(O)c(=O)c1 | 18.5%
19 | NC(=O)c1cnccn1 | 1.73%

Row | Structure (SMILES) | growth inhibition
20 | Cc1ccc(S(=O)(=O)Nc2cccc3cccnc23)cc1 | 42.5%
21 | OB1OCc2cc(Cl)ccc21 | 6.18%
22 | Clc1ccc(COC(Cn2ccnc2)c2ccc(Cl)cc2Cl)c(Cl)c1 (stereo not drawn) | 80.6% (active)
23 | Nc1nc(=O)c(Br)c(-c2ccccc2)[nH]1 | 0.62%
24 | COc1ccc(NC(=O)CC2Sc3ncnn3C2=O)cc1 (stereo not drawn) | 0%
25 | O=C(Nc1nnc(-c2ccc(Cl)cc2)o1)c1nc2ccccc2s1 | 15.8%
26 | O=C(O)c1ccc(-c2ccc(O[C@H]3O[C@H](CO)[C@@H](O)[C@H](O)[C@@H]3O)cc2)cc1 | 10.9%
27 | FC(F)(F)Oc1ccc(Nc2ccc3cccc(Cl)c3n2)cc1 | 25.3%
28 | Nc1cc(N)c2nc(-c3ccccc3)c(Nc3ccc(F)cc3)nc2c1 | 0.18%
29 | Nc1nc(=O)[nH]cc1F | 0.0511%
30 | NC(=O)c1[nH]c2ccc(S(N)(=O)=O)cc2c1-c1ccccc1 | 34.5%
31 | c1ccc(-c2nnc3c4ccccc4c(N4CCNCC4)nn23)cc1 | 23.6%
32 | O=C(O)C[C@H]1CC[C@H](c2ccc(-c3ccc(Nc4ccc(C(F)(F)F)nc4)cn3)cc2)CC1 | 12.5%
33 | O=C(O)c1ccc(-n2nc(-c3ccccc3O)nc2-c2ccccc2O)cc1 | 0.0499%
34 | O=C(O)CCNC(=O)c1ccccc1 | 36.7%
35 | COc1nc2ccc(Br)cc2cc1[C@@H](c1ccccc1)[C@@](O)(CCN(C)C)c1cccc2ccccc12 | 43.6%
36 | CCCCc1ccc(S(=O)(=O)Nc2cc(C)on2)cc1 | 2.13%
37 | NS(=O)(=O)c1ccc(NC(=O)NC(c2ccccc2)c2ccccc2)cc1 | 25.6%
38 | CCc1c(O)nc2ccc(F)cc2c1OCC1CCC1 | 23.8%
